Common to all, as to assay: NCI-60 one-dose screen, 48 h (100 = growth as untreated, 0 = no growth, -100 = all killed)
Common to all, as to conditions: 10 µM

For test [1], the system named is T-47D breast.
Test [2] concerns BT-549 breast.
The subject of test [3] is MDA-MB-435 melanoma.
In test [4] the test system is MCF7 breast.
In test [5] the test system is HCT-116 colon.
Test [6] concerns HCC-2998 colon.
In test [7] the test system is KM12 colon.
In test [8] the test system is SW-620 colon.

This is part of a sample that, as a whole, favours compounds with a hit. Of some 83,000 tested, about 20% had one in any assay.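 96-well plates, one dose, 48 hours. Percent growth reported; active if below 10.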 A number with no mark means an inactive call. Calls of active or inactive are those of the source.

With `NC(N)=N/N=C(\c1ccccc1)C(O)c1ccccc1` (stereo not given), the growth in test [1] is 89.9%; in test [2], 103%; in test [3], 107%; in test [4] it was 94.9%; in test [5], 100%; in test [6], 100%. Moreover, the growth in test [7] is 105%.
With `CCN(CC)CCCC(C)N=C(C1=C(C(=NC(C)CCCN(CC)CC)c2cccc(OC)c2)C(=O)NC1=O)c1cccc(OC)c1` (stereo not given), the growth is -37.3% (active) in test [1]; -91.1% (active) in test [3]; -9.07% (active) in test [8]; -29.8% (active) in test [4]; -19% (active) in test [5]; -69.9% (active) in test [6]. Also, the growth in test [7] is 2.43% (active).
As for `C=CCSC(CC)(CC)C(=O)NC`, the growth was 102% in test [1]; 109% in test [3]; 103% in test [8]; 94.6% in test [4]; 94% in test [5]; 102% in test [6]. Moreover, the growth in test [7] is 104%.
Turning to `CC(C)=CCC/C(C)=C/CC/C(C)=C/CC/C=C(\C)CC/C=C(\C)CCC(=O)Nc1ccn(C2OC(CO)C(O)C2(F)F)c(=O)n1` (stereo not given), the growth was 41% in test [1]; 29.9% in test [3]; 33.6% in test [8]; 21.8% in test [4]; 20.3% in test [5]; 82.4% in test [6].
As to `Nc1ncc(-c2cnn(C3CCNCC3)c2)cc1-c1nc2ccccc2o1`, the growth in test [1] was -4.42% (active); in test [3], -55.5% (active); in test [8], -60.4% (active); in test [4], 11.6%; in test [5], -2.99% (active); in test [6] it was 14.2%. The growth in test [7] is -81.3% (active).
As to `CC(=O)COc1ccc(Cl)cc1Cl`, the growth in test [1] is 98.7%; in test [3], 102%; in test [8] it was 97.2%; in test [4] it was 104%; in test [5] it was 99.1%; in test [6], 109%. The growth in test [7] is 113%.
As to `CCn1c(CSc2nc3ccccc3c(=O)n2CCc2ccccc2)n[nH]c1=S`, the growth in test [1] was 73.3%; in test [2], 72.3%; in test [3], 84.8%; in test [4], 84%; in test [5] it was 65.5%; in test [6], 99%. Further, in test [7], the growth was 92.3%.
Take `O=C(Nc1cccc2c1CCCC2)c1cc2ccccc2cc1O`: the growth in test [1] was 32.4%; in test [2], 27.4%; in test [3], 41.8%; in test [4], 62.6%; in test [5], 6.56% (active); in test [6], 59.1%. Also, the growth in test [7] is 49.9%.
As to `Clc1ccc(/C=C2\CCCC3C2=Nc2ccccc2NC3c2ccc(Cl)cc2)cc1` (stereo not given), the growth was 104% in test [1]; 83% in test [2]; 11.9% in test [3]; 35.8% in test [4]; -87% (active) in test [5]; 17.3% in test [7].
For the compound `COc1ccc(-c2nn(-c3cccc(Cl)c3)cc2-c2c(C#N)c(N)n(N)c(=O)c2C#N)cc1`, the growth in test [1] was 48.7%; in test [2], 58%; in test [8], 83%; in test [4], 47.5%; in test [5] it was 45.7%; in test [6], 93.4%. The growth in test [7] was 62.3%.
For the compound `COc1nc2c(c(=O)n1C)CN(c1ccccc1)C(=O)C(C)N2` (stereo not given), the growth in test [1] is 95.5%; in test [3], 103%; in test [8] it was 99.9%; in test [4] it was 94.5%; in test [5], 95.4%; in test [6] it was 94.5%. Also, the growth in test [7] was 105%.
With `Cc1cc(NC(=O)c2ccc(C)c(Nc3nccc(-c4cccnc4)n3)c2)cc(-n2cnc(C)c2)c1`, the growth in test [1] is -4.71% (active); in test [3], 12.2%; in test [8], 50.2%; in test [4] it was 24.4%; in test [5], -64.1% (active); in test [6], 70.8%. Moreover, the growth in test [7] is 35.1%.
For `O=S(=O)(Oc1ccc(-c2ccc3sccc3c2)cc1)c1ccc(F)cc1`, the growth is 96% in test [1]; 93.5% in test [3]; 93.5% in test [8]; 84.8% in test [4]; 102% in test [5]; 86.8% in test [6]. Moreover, in test [7], the growth was 104%.
Consider `CN1CCN(c2cc3c(cc2F)c(=O)c(C(=O)O)cn3-c2ccc(F)cc2)CC1`, for which the growth in test [1] was 99.9%; in test [3], 103%; in test [8] it was 98%; in test [4] it was 104%; in test [5], 95.5%; in test [6], 106%. Moreover, the growth in test [7] is 99%.
For `O=C(Nc1ccc(F)cc1)c1cc2ccccc2cc1O`, the growth is 46.3% in test [1]; 86.3% in test [3]; 90.9% in test [8]; 58.5% in test [4]; 77.9% in test [5]; 104% in test [6]. Further, in test [7], the growth was 69.2%.
Regarding `CCCCCCCCCCOC(c1ccccc1)c1ccccc1`, the growth in test [1] was 77.1%; in test [3], 99%; in test [8] it was 98.1%; in test [4], 91.1%; in test [5], 58.6%; in test [6] it was 99%. Also, the growth in test [7] is 89.1%.
Regarding `CCN(CCCNc1cc2c(c(N)c1S(=O)(=O)O)C(=O)c1ccccc1C2=O)c1ccccc1`, the growth is 93.1% in test [1]; 106% in test [3]; 113% in test [8]; 107% in test [4]; 90% in test [5]; 108% in test [6]. Besides, the growth in test [7] is 107%.
Turning to `O=S(=O)(O)c1ccc(Cl)cc1`, the growth is 97.8% in test [1]; 109% in test [3]; 101% in test [8]; 91.4% in test [4]; 98.4% in test [5]; 98.9% in test [6]. Also, in test [7], the growth is 99.2%.
Take `CN(C)CCOc1ccc(-c2nc3sccn3c2-c2ccnc(S(C)(=O)=O)n2)cc1`: the growth was 110% in test [1]; 107% in test [3]; 104% in test [8]; 90.2% in test [4]; 98.1% in test [5]; 111% in test [6]. In test [7], the growth is 113%.
For the compound `CCN(CC)CCNc1ccc(C)c2sc3cc(Cl)ccc3c(=O)c12`, the growth is 33.1% in test [1]; -44.8% (active) in test [3]; 2.58% (active) in test [8]; 19.8% in test [4]; 11.4% in test [5]; 23.3% in test [6]. Besides, in test [7], the growth was 32.2%.
Take `COc1cc(C2CC(c3ccccc3)=NN2C(C)=O)cc(OC)c1OC` (stereo not given): the growth in test [1] is 34.1%; in test [3] it was -29.4% (active); in test [8] it was 19.1%; in test [4] it was 14.6%; in test [5], 19.3%; in test [6], 49.7%. The growth in test [7] was 18.4%.
As for `CN(C)CCCSc1ccccc1NC1=C(Cl)C(=O)C(Nc2ccccc2SCCCN(C)C)=C(Cl)C1=O`, the growth is -42.8% (active) in test [1]; 92.1% in test [3]; -34.3% (active) in test [8]; -50% (active) in test [4]; 4.82% (active) in test [5]; 103% in test [6]. Besides, in test [7], the growth is 80.2%.
Turning to `O=C(Nc1cc(Cl)cc2c1-c1ccc(Cl)cc1C2O)C(Cl)Cl` (stereo not given), the growth in test [1] was 54.1%; in test [3], 79.2%; in test [8], 79.5%; in test [4], 64.5%; in test [5], 51.1%; in test [6] it was 95.2%. Further, in test [7], the growth was 76.4%.
For the compound `C[C@@H](C[C@H](CCO)c1ccccc1)c1ccc2ccccc2c1`, the growth in test [1] is -58.3% (active); in test [3], -75.3% (active); in test [8] it was -26.5% (active); in test [4], -63% (active); in test [5], -94.3% (active); in test [6] it was -82.9% (active). The growth in test [7] was -42.3% (active).
Turning to `COc1ccc(-c2nn(-c3cccc(Cl)c3)cc2-c2c(C#N)c(=O)n3[nH]c(-c4ccccc4)nc3c2C#N)cc1`, the growth in test [1] was 73.9%; in test [3] it was 91.1%; in test [8], 108%; in test [4], 63.4%; in test [5] it was 87.3%; in test [6], 108%. Besides, in test [7], the growth is 94%.
Consider `CS(=O)(=O)c1nccc(-c2c(-c3ccc(OCCc4ccccc4)cc3)nc3sccn23)n1`, for which the growth was 91.3% in test [1]; 96% in test [3]; 93.7% in test [8]; 66.1% in test [4]; 99.6% in test [5]; 106% in test [6]. The growth in test [7] was 106%.
